Drawing on PubChem BioAssay (NCI), this text covers growth for seven compounds.

About 83,000 compounds went through this panel and 20% of them were active in at least one assay; those are over-represented in the sample as a whole.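 Each cell line was grown in a 96-well plate and treated with one concentration of compound for 48 hours. Values below 10 were considered active.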 A number with no mark means an inactive call. Calls of active or inactive are those of the source.

Among the test systems are NCI-H23 lung; NCI-H322M lung; HOP-62 NSCLC; NCI-H460 lung; HOP-92 NSCLC; NCI-H522 lung; A549/ATCC NSCLC; 786-0 renal; COLO 205 colon; DU-145 prostate; K-562 leukemia; MALME-3M melanoma; MDA-MB-231 breast; SF-268 CNS; SF-295 CNS; SF-539 CNS; UACC-257 melanoma; M14 melanoma; NCI-H226 lung; RXF 393 renal.
Assay in all cases: NCI-60 one-dose screen, 48 h (100 = growth as untreated, 0 = no growth, -100 = all killed)
Settings in all cases: 10 µM

As for `COc1cc(/C=C/[N+](=O)[O-])cc(OC)c1OC`, the growth in the test on NCI-H23 lung was 45%; in the test on NCI-H322M lung it was 36.1%; in the test with HOP-62 NSCLC, 16.8%; with NCI-H460 lung it was 6.31% (active); with HOP-92 NSCLC it was 58.1%; in the test with NCI-H522 lung, -54.8% (active). The growth in the test on A549/ATCC NSCLC was 54.2%; in the test on 786-0 renal, -48% (active); in the test with COLO 205 colon, -53.4% (active); with DU-145 prostate, 9.73% (active); in the test on K-562 leukemia, 5.19% (active); in the test with MALME-3M melanoma, -30.2% (active). Further, the growth was 34% with MDA-MB-231 breast; 28.6% in the test with SF-268 CNS; 69% in the test on SF-295 CNS; -61.3% (active) in the test on SF-539 CNS; -15.8% (active) in the test on UACC-257 melanoma; -6.32% (active) in the test with M14 melanoma.
In the case of `COC(=O)C1C(O)C(C)C(O)C(C)/C=C\C=C(C)C(=O)Nc2c(C)c(OC(C)=O)c3c(c2O)C(=O)C(C)=C2OCOC(=C23)C(C)=CC(C)(O)C(O)C(C)C1O` (stereo unspecified), the growth is 97.6% in the test with NCI-H23 lung; 99.2% in the test with NCI-H226 lung; 106% in the test on NCI-H322M lung; 96.8% in the test with HOP-62 NSCLC; 111% in the test on NCI-H460 lung; 59.1% in the test with NCI-H522 lung. The growth is 98.5% in the test on A549/ATCC NSCLC; 107% in the test with 786-0 renal; 94.7% in the test with COLO 205 colon; 92.2% in the test with DU-145 prostate; 106% in the test on K-562 leukemia; 97.9% with MALME-3M melanoma. The growth with MDA-MB-231 breast is 88.6%; in the test on RXF 393 renal it was 98.6%; with SF-268 CNS it was 92.2%; in the test on SF-295 CNS, 103%; in the test on SF-539 CNS, 100%; in the test on UACC-257 melanoma, 93.1%. In the test on M14 melanoma, the growth was 118%.
For the compound `O=C(CBr)Nc1ccc(Cl)cc1`, the growth with NCI-H23 lung is 81.2%; in the test with NCI-H226 lung, 91.2%; with NCI-H322M lung, 101%; in the test with NCI-H460 lung, 106%; in the test with HOP-92 NSCLC, 91.9%; with NCI-H522 lung it was -67.2% (active). Moreover, the growth with A549/ATCC NSCLC is 100%; in the test on 786-0 renal, 56.6%; with COLO 205 colon it was -3.53% (active); with DU-145 prostate, 105%; in the test on K-562 leukemia it was 12.8%; with MALME-3M melanoma, 29.8%. Besides, the growth in the test with MDA-MB-231 breast was 64.4%; in the test with RXF 393 renal, 97.7%; in the test with SF-268 CNS it was 88.9%; with SF-295 CNS, 103%; in the test with SF-539 CNS, 105%; with UACC-257 melanoma, 99.7%. Further, the growth in the test on M14 melanoma is 67.2%.
Take `CC/C(=C/c1ccc(OC)cc1)[N+](=O)[O-]`: the growth was 51.8% in the test on NCI-H23 lung; -12.5% (active) in the test on NCI-H226 lung; 86% in the test with NCI-H322M lung; 78.1% in the test with HOP-62 NSCLC; 52.7% in the test with NCI-H460 lung; -47.7% (active) in the test with NCI-H522 lung. Besides, the growth was 62.3% in the test on A549/ATCC NSCLC; -83.5% (active) in the test with 786-0 renal; -60.3% (active) with COLO 205 colon; 31.5% with DU-145 prostate; 5.85% (active) with K-562 leukemia; -36.1% (active) with MALME-3M melanoma. For the same compound, the growth was -18.5% (active) in the test with MDA-MB-231 breast; -79.7% (active) with RXF 393 renal; 38% in the test with SF-268 CNS; 98.1% in the test on SF-295 CNS; -19.6% (active) with SF-539 CNS; 4.44% (active) in the test with UACC-257 melanoma. For the same compound, in the test on M14 melanoma, the growth is 19.9%.
With `COc1cc(/C=C/[N+](=O)[O-])cc(Br)c1OC`, the growth is -67.9% (active) with NCI-H23 lung; -18.3% (active) with NCI-H226 lung; 99.5% in the test with NCI-H322M lung; 59.5% in the test on HOP-62 NSCLC; 72.6% with HOP-92 NSCLC; -71.5% (active) with NCI-H522 lung. For the same compound, the growth was 57.2% in the test on A549/ATCC NSCLC; -56.7% (active) in the test with 786-0 renal; 17.5% with COLO 205 colon; 66.5% with DU-145 prostate; 4.74% (active) in the test on K-562 leukemia; 98.1% with MALME-3M melanoma. The growth in the test with MDA-MB-231 breast was 7.14% (active); in the test on RXF 393 renal, -80.5% (active); with SF-268 CNS it was 32%; with SF-295 CNS it was 78.3%; in the test on SF-539 CNS, 28.5%; in the test with UACC-257 melanoma, -13.2% (active). Besides, the growth in the test with M14 melanoma was -72.1% (active).
Take `O=[P+](O)c1ccccc1`: the growth is 107% in the test on NCI-H23 lung; 107% in the test on NCI-H226 lung; 149% in the test on NCI-H322M lung; 93.9% in the test with HOP-62 NSCLC; 106% in the test with NCI-H460 lung; 101% in the test on HOP-92 NSCLC. In addition, the growth with A549/ATCC NSCLC is 107%; in the test on COLO 205 colon, 112%; with DU-145 prostate, 121%; with K-562 leukemia, 103%; in the test with MALME-3M melanoma, 119%; in the test on MDA-MB-231 breast, 112%. The growth was 115% in the test with RXF 393 renal; 103% in the test with SF-268 CNS; 109% with SF-295 CNS; 104% in the test on SF-539 CNS; 101% with UACC-257 melanoma; 100% in the test with M14 melanoma.
On to `COc1ccccc1/C=C/[N+](=O)[O-]`, for which the growth with NCI-H23 lung was 74.9%; in the test on NCI-H226 lung, 96.1%; in the test on NCI-H322M lung, 102%; with HOP-62 NSCLC, 97.1%; in the test on NCI-H460 lung, 74.4%; in the test on NCI-H522 lung, 62.6%. The growth in the test on A549/ATCC NSCLC was 75.5%; in the test with 786-0 renal, 93.1%; with COLO 205 colon it was 79.3%; in the test with DU-145 prostate it was 48.2%; in the test with K-562 leukemia, 33.8%; with MALME-3M melanoma, 97.5%. The growth in the test on MDA-MB-231 breast is 73%; in the test with RXF 393 renal it was 1.37% (active); with SF-268 CNS, 76.1%; with SF-295 CNS, 93.9%; with SF-539 CNS, 64%; in the test on UACC-257 melanoma it was 71.8%. Further, the growth with M14 melanoma is 59.8%.
